Results taken from PubChem BioAssay AID1441 (NMMLSC, 2008).
In all, about 220,000 compounds went through this assay and about 830 (0.38%) were called active. Only a selection was taken, and actives are over-represented in it overall. Unmarked numbers belong to inactive results. How the calls were made is not given here.

biological target: Regulator of G-protein signaling 16 (Homo sapiens) + Guanine nucleotide-binding protein G(o) subunit alpha (Homo sapiens) (UniProt O15492+P09471); assay: modulators of RGS16 binding to Galphao, primary screen, biochemical, human proteins, multiplexed bead flow cytometry (AID 1441); settings: bead-based flow cytometry RGS16-Galphao binding, fluorescence; at 10 µM; actives lie on both sides;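 further: Galphao activated by GDP with aluminum fluoride before binding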
Sequence (O15492 whole entry, looked up): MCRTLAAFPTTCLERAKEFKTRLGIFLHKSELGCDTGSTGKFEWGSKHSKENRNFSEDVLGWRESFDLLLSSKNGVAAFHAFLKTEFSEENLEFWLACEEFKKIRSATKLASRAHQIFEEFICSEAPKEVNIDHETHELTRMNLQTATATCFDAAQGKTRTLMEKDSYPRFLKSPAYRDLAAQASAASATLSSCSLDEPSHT
Sequence (P09471 whole entry, looked up): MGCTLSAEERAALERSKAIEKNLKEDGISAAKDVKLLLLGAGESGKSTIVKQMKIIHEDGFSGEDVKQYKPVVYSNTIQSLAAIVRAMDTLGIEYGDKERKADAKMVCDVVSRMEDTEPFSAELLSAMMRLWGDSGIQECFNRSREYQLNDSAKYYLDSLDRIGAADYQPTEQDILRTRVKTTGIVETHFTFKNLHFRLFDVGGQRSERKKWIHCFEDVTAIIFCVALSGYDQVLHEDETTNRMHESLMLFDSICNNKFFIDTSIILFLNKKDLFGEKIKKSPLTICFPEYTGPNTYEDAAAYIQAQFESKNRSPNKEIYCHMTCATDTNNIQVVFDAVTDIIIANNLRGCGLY

Point of comparison: `CCOC(=O)CSc1nc2c(c(=O)n(C)c(=O)n2C)n1Cc1ccccc1F`, binding response (% of control) 102%. Against it:
- O=C(Nc1cccnc1Oc1ncnc2cc(Cl)ccc12)c1ccc(F)cc1 — the same, 102%
- CN1CCN(c2ccc(CNS(=O)(=O)c3cccc(F)c3)cc2)CC1 — higher, 104%
- CN(C)CCOc1cccc(Br)c1 — higher, 103%
- CC1Cc2ccccc2N1CC(=O)Nc1ccc(S(N)(=O)=O)cc1 (stereo unspecified) — lower, 93.2%
- O=C1CCC(=O)N(O)CCCCCNC(=O)CCC(=O)N(O)CCCCCNC(=O)CCC(=O)N(O)CCCCCN1 — lower, 40.8%
- CCS(=O)(=O)c1cc([N+](=O)[O-])c(Sc2ccccc2N)s1 — lower, 91.4%
- O=C(NCCCn1ccnc1)C(=O)NCC1OCCN1S(=O)(=O)c1cc(F)ccc1F (stereo unspecified) — higher, 105%
- Cc1ccc(SCCC(=O)OCC(=O)Nc2ncc(Cl)cc2Cl)cc1 — higher, 106%
- NS(=O)(=O)c1cccc(NC(=O)CSc2nc3ccccc3n2-c2ccccc2)c1 — higher, 105%
- CCCNC(=O)c1c(Cl)cnn1-c1ccc(C)cc1 — lower, 99.5%
- CCOc1ccccc1NC(=O)CCN1CCN(S(=O)(=O)c2ccc(OC)cc2)CC1 — the same, 102%
- Cc1c(C(=O)Nc2ccccc2Cl)oc2ccc(S(=O)(=O)N3CCC4(CC3)OCCO4)cc12 — higher, 107%
- Cc1ccc(C(=O)N/C(=C/c2cccnc2)C(=O)O)cc1 — lower, 100%
- Cc1cc(OCCN2CCCC2)cc(C(C)C)c1 — lower, 93.3%
- COC(c1ccccc1)c1nnc(CCC(=O)N2CCN(CCOc3ccccc3)CC2)o1 (stereo unspecified) — lower, 101%
- COc1cc(OC)cc(C(=O)NCCSCc2ccco2)c1 — lower, 97.1%
- COc1cccc(C(=O)NNC(=O)c2ccccc2Br)c1 — higher, 105%
- CC(=O)c1sc(NC(=O)C2=NN(c3ccccc3)C(=O)CC2)nc1C — the same, 102%
- O=C(Cn1ncc(N2CCCC2)c(Br)c1=O)c1ccc(Cl)cc1 — higher, 103%
- O=C(COc1ccc(Cl)cc1)N1CCN(c2cccc(C(F)(F)F)c2)CC1 — higher, 107%
- O=C(CN1CCN(c2ccc(Cl)cc2)CC1)N1CCCC1 — lower, 101%
- CN(C(=O)COC(=O)c1cc(-c2ccco2)nc2ccccc12)C1CCS(=O)(=O)C1 (stereo unspecified) — lower, 89.7%
- Cc1ccc(S(=O)(=O)CC(=O)Nc2c(C)n(C)n(-c3ccccc3)c2=O)cc1 — lower, 98%
- Cc1cc(C)cc(N(C(C)C(=O)Nc2c(C)n(C)n(-c3ccccc3)c2=O)S(C)(=O)=O)c1 (stereo unspecified) — higher, 109%
- C/C(=N/N1CCN(Cc2cccc3ccccc23)CC1)c1cccnc1 — higher, 104%
- COC(=O)c1ccccc1NC(=S)NC(=O)c1ccccc1F — lower, 101%
- C/C=C/C(=O)OCC(=O)Nc1ccc(F)cc1Cl — higher, 104%
- Cc1cccc(CN2CCN(Cc3cnn(-c4ccccc4F)c3)CC2CCO)n1 (stereo unspecified) — lower, 101%
- O=C(NCc1ccccc1)c1ccc(S(=O)(=O)Nc2cccc(C(F)(F)F)c2)cc1 — lower, 80.9%
- Cn1c(=O)c2c(nc(SCC(=O)Nc3ccccc3N3CCCCC3)n2C)n(C)c1=O — higher, 117%
- COc1ccccc1C1CCN(C(=S)Nc2ccc(Br)cc2)CC1 — lower, 98%
- CC(C)CC(=O)NC(=S)Nc1cc(C(=O)O)ccc1Cl — higher, 103%
- COc1ccc(NS(=O)(=O)c2ccc(NC(=S)NC(=O)CC(C)C)cc2)cc1 — lower, 98.4%
- CC(=O)Nc1cccc(-c2nc3ccccc3s2)c1C — higher, 108%
- C/C(=N\NC(=O)c1cccnc1)c1ccc(-c2ccccc2)cc1 — lower, 95.2%
- CC(C)c1nc(CNC(=O)CC2C(=O)NCCN2Cc2ccoc2)cs1 (stereo unspecified) — higher, 105%
- CC(C)=C1SC(N2CCN(c3ccc(C)c(Cl)c3)CC2)=NC1=O — lower, 99.9%
- Cc1cccc(C)c1NC(=O)CNC(=O)Cc1ccc(Br)cc1 — lower, 98.2%
- COc1ccc(CC(=O)Nc2ccc(C(=O)NC(C)(C)C)cc2)cc1 — lower, 99.7%
- O=C(COC(=O)c1ccncc1)c1ccccc1 — higher, 104%
- O=C1C2C3C=CC(C3)C2C(=O)N1c1ccc(S(=O)(=O)Nc2nccs2)cc1 (stereo unspecified) — lower, 93.2%
- COc1ccc2[nH]c(C(=O)Nc3ccccc3Cl)cc2c1 — lower, 97.5%
- CC(C)n1c(=O)[nH]c2cc(C(=O)Nc3ccccc3)ccc21 — higher, 107%
- O=C(Nc1ccc(S(=O)(=O)Nc2nccs2)cc1)c1cc(=O)[nH]c2ccccc12 — lower, 100%
- CC1CCN(Cc2nc(-c3ccc(Cl)cc3)no2)CC1 — higher, 108%
- COC(=O)C1=C(Nc2ccc(C)cc2)C=C(C)C(C(=O)OC)C1c1ccc(F)cc1 (stereo unspecified) — higher, 109%
- COc1ccc(NC(=O)Cn2c(=O)n(Cc3ccco3)c(=O)c3ccccc32)cc1 — lower, 101%
- Cc1cs/c(=N\N=C\c2ccc(O)cc2)n1Cc1ccco1 — higher, 104%
- COc1ccccc1-n1cn[nH]c1=S — the same, 102%
- COc1ccc(OC)c(-n2c(-c3ccn[nH]3)n[nH]c2=S)c1 — the same, 102%
- CCCOc1ccc(Cc2c(Cl)nc(SC)nc2NC)cc1 — lower, 97.7%
- COc1ccc(/C=N/n2nnnc2N)cc1OC — higher, 125%
- C=CCNC(=O)/C(=C\c1cccc([N+](=O)[O-])c1)NC(=O)c1ccccc1 — lower, 98%
- O=C(NCCc1ccccc1)/C(=C\c1ccc([N+](=O)[O-])cc1)NC(=O)c1ccccc1 — lower, 101%
- CCSc1ccccc1C(=O)NCc1ccc(OC)cc1 — lower, 98.1%
- S=c1[nH]nc(-c2cc(-c3ccccc3)n[nH]2)n1/N=C/c1c2ccccc2cc2ccccc12 — lower, 97.7%
- COC(=O)c1ccc(/C=N\n2c(C)nnc2C)cc1 — lower, 82.2%
- Cc1cccc(NC(=O)c2nc[nH]c2C(=O)NCC(=O)OCc2ccccc2)c1 — higher, 110%
- NC(=O)Cc1ccc2c(c1)[nH]c1ccccc12 — higher, 103%
- O=C(O)Cc1sc(-c2ccc(C(=O)O)cc2)nc1-c1ccccc1 — lower, 99.1%
- CSCC[C@H](NC(=O)CCCn1nnc2ccccc2c1=O)C(=O)O — higher, 104%
- Cc1ccc(Cn2c(SCC(=O)N/N=C/c3ccccc3OCC(=O)O)nc3ccccc32)cc1 — lower, 99.5%
- COc1ccc(OC)c(/C=N/NC(=O)CSc2nnc(C)n2-c2ccccc2)c1 — lower, 97.7%
- Cc1ccc(NC(=O)NCC(c2cccnc2)N2CCOCC2)cc1 (stereo unspecified) — higher, 105%
- CN1CCN(S(=O)(=O)c2ccc(N3CCN(S(=O)(=O)c4cccs4)CC3)nc2)CC1 — lower, 98.8%
- Cn1nc(C(C)(C)C)c([N+](=O)[O-])c1C(N)=O — lower, 98.6%
- COc1ccc2c(c1)CC[C@@H]1[C@@H]2CC[C@]2(C)C(=O)CC[C@@H]12 — lower, 101%
- O=C(NCCc1c[nH]c2ccc(Cl)cc12)c1ccc([N+](=O)[O-])cc1 — higher, 112%
- COc1ccccc1-n1c(=S)[nH]c2c(sc(=S)n2-c2ccc(C)cc2C)c1=O — lower, 94.4%
- COc1cccc(C2Nc3cccc4cccc(c34)N2)c1 — higher, 106%
- Cc1ccc(C)c(NC(=O)C(OC(=O)c2ccc(C)s2)c2ccccc2)c1 (stereo unspecified) — higher, 112%
- COc1ccc(CN(Cc2ccc(OC)cc2)C(=O)c2cccs2)cc1 — lower, 99%

For `CC1(C)C=C2[C@H]3CC[C@@H]4[C@@]5(C)CCC(=O)C(C)(C)[C@@H]5CC[C@@]4(C)[C@]3(C)CC[C@@]2(C(=O)O)CC1`, the binding response (% of control) was 267% [activator] (active).
With `Cc1ccc(-n2c(SCC(=O)Nc3ncc(Cl)cc3Cl)nc3ccccc32)cc1` the binding response (% of control) was 13.7% (active).
For `CCOc1ccccc1NC(=O)c1cc(S(=O)(=O)N2CCC3(CC2)OCCO3)ccc1F`, the binding response (% of control) was 4.15% (active).
`COc1cccc(C(=O)NCCSc2ccc(Br)cc2)c1` was tested, and the binding response (% of control) was 11.1% (active).
For `COC(=O)c1ccccc1OCC(=O)N1CCN(c2ccc(Cl)cc2)CC1`, the binding response (% of control) was 461% [activator] (active).
With `Cc1cc(C)cc(N(CC(=O)Nc2c(C)n(C)n(-c3ccccc3)c2=O)S(C)(=O)=O)c1` the binding response (% of control) was -28.4% (active).
`CCOC(=O)CSc1nc2c(c(=O)n(Cc3ccccc3Cl)c(=O)n2C)n1C` was tested, and the binding response (% of control) was -55.5% (active).
With `CC(=O)c1ccc(NC(=S)NC(=O)CC(C)C)cc1` the binding response (% of control) was 21.8% (active).
In the case of `CC(C)(C)NC(=O)c1cccc(NC(=O)Cc2ccc(Br)cc2)c1`, the binding response (% of control) is reported as -3.28% (active).
In the case of `O=C(Nc1ccccc1)c1cc2ccccc2[nH]1`, the binding response (% of control) is reported as 13.8% (active).
With `CN(c1ccccc1)c1ccc(/C=c2\s/c(=C(/C#N)C(=O)C(C)(C)C)n(Cc3ccco3)c2=O)cc1` the binding response (% of control) was 551% [activator] (active).
With `COc1ccccc1-n1c(-c2cc(-c3ccco3)[nH]n2)n[nH]c1=S` the binding response (% of control) was -1.14% (active).
With `CN(C)CCNC(=O)/C(=C/c1cccc([N+](=O)[O-])c1)NC(=O)c1ccccc1` the binding response (% of control) was 219% [activator] (active).
`CCN(CC)S(=O)(=O)c1cccc(-c2n[nH]c(=S)n2/N=C/c2ccc(C(=O)OC)cc2)c1` was tested, and the binding response (% of control) was 334% [activator] (active).
`NC(=O)Cc1ccc2sc(-c3ccccc3)nc2c1` was tested, and the binding response (% of control) was 23.6% (active).
With `C=CCn1c(Cn2nnc3ccccc32)nnc1SCC(=O)N/N=C/c1cc(Br)cc(OC)c1O` the binding response (% of control) was -35.2% (active).
In the case of `CN1CCN(C(CNS(=O)(=O)c2cccs2)c2cccnc2)CC1` (stereo unspecified), the binding response (% of control) is reported as -5.62% (active).
For `O=[N+]([O-])C(=c1ccc2c(c1)N1C3=C(CCCC3)CC3CCCCC31N=2)[N+](=O)[O-]` (stereo unspecified), the binding response (% of control) was 20.9% (active).
